Results: PubChem BioAssay AID1794844 (National Center for Advancing Translational Sciences (NCATS), 2023)
The campaign covered roughly 2,800 compounds. Fewer than 10 were called active. About 7% were inconclusive and are not listed. Only a sample is shown. A number with no mark means an inactive call. Calls come from the whole dose curve; as a rule, active = well fitted inhibition curve with a large enough effect; inconclusive = small, poorly fitted or top-dose-only effect; inactive = no such curve, though single readings can be large or run the other way.

Molecular target: Metallo-beta-lactamase type 2 (Klebsiella pneumoniae) (UniProt C7C422)
Sequence (C7C422 whole entry, looked up): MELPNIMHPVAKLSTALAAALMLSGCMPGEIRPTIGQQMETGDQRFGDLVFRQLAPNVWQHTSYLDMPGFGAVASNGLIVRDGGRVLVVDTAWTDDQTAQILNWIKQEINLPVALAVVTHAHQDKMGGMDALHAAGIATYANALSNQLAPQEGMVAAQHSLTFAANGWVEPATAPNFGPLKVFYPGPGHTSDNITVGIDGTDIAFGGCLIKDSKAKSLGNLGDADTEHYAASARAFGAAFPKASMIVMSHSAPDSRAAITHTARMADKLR
Test: qHTS to identify inhibitors of the New Delhi Metallo-beta-lactamase (NDM): Nitrocefin screen against the machine-based learning selections. For activity, negative = inhibition: % of control where 0% means no effect.
Conditions: NDM-1 enzyme, nitrocefin hydrolysis, absorbance 485 nm; series mostly up to 38.4 µM; activity, negative = inhibition: at the top concentration
Excerpt: Assay Submitter (PI): James Inglese Ph.D., Patricia Dranchak Ph.D., Mahesh Aitha Ph.D. Assay Development and Screening Technology Laboratory (ADST) National Center for Advancing Translational Sciences (NCATS), Rockville, MD National Institute of Health (NIH), Bethesda, Maryland The metallo-beta-lactamases (MBL) are a main antibiotic resistance mechanism evolved by bacteria. There is an urgent clinical need for MBL inhibitors to mitigate this growing threat. To support a machine-based learning study, qHTS has been used to experimentally test inhibitors identified by prediction tools.
PROTOCOL TABLE (as described by Inglese et al., 2007) SEQUENCE No. (e.g., 1, 2, 3, etc.); […] (e.g., enzyme, Incubation, Reagent, etc.); VALUE; DESCRIPTION Primary Screen 1; NDM-1; 4 uL of 3 nM enzyme [2 nM final] in 50 mM HEPES (pH 7.0), 1 uM […], 0.01% Tween20; Use BioRaptr to dispense into two sets of Aurora black, clear bottom high base 1536-well plates 2; Compounds; 23 nL; Use Pin Tool (Wako) to transfer DMSO control and library compounds in DMSO 3; Incubate; >30 min 4a; Reagent; 2 uL of 50 uM nitrocefin [16.7 uM final] to one set of assay plates 4b; Reagent; 2 uL of 150 uM meropenem [50 uM final] to second set of assay plates 5a; Incubate; 15 min 5b; Incubate; 30 min 6a; Detector; Absorbance at 485 nm (bandwidth = 5 nm, 25 flashes/well) on Tecan Infinity 6b; Detector; Absorbance at 300 nm (bandwidth = 5 nm, 25 flashes/well) on Tecan Infinity NOTES (numbers refer to sequence above) 1; Column 1 of each plate received assay buffer without enzyme and columns 2-48 received enzyme for a final assay concentration of 2 nM. 2; Control plate contained DMSO in columns 1, 2, 3, and 4. 3; Compound interaction with enzyme. 4; Nitrocefin and meropenem substrates were prepared in the same assay buffer as step 1 for a final assay concentration of 16.7 uM and 50 uM, respectively, and added to all wells across respective sets of assay plates. 5; Default reader settings were applied for absorbance read at 485 nm (nitrocefin) or 300 nm (meropenem), bandwidth = 5 nm, 25 flashes/well. References: Inglese J, Shamu CE, Guy RK. 2007. Reporting data from high-throughput screening of small-molecule libraries. Nat Chem Biol. doi:10.1038/nchembio0807-438 Yasgar A, Shinn P, Jadhav A, Auld D, Michael S, Zheng W, Austin CP, Inglese J, Simeonov A. 2008. Compound Management for Quantitative High-Throughput Screening. J Lab Autom 13:79 - 89. doi:10.1016/j.jala.2007.12.004
Potency is the fitted concentration of half-maximal effect.

In order of rising “activity, negative = inhibition” value:
1. COc1ccc(C(=O)N2CC[C@@H](CC(=O)O)[C@@H](CCN3CCN(c4ccccn4)CC3)C2)cc1  -10.6%
2. Cc1nc(C(=O)N2CCC(c3nnc(CN4CCCC4)n3C)CC2)cs1  -8.34%
3. O=C(Cc1ccccc1C(F)(F)F)N1CCC2(CC1)[C@H](O)C[C@@H]2O  -5.52%
4. CCCN1CC2(CCN(C(=O)c3ccc(C)nc3)CC2)CC1C(=O)O (centres undefined)  -5.46%
5. Nc1ccc(-c2ccc(OCCn3ccnc3)cc2)cn1  -4.87%
6. CCc1ncc(C(=O)N2CCN(c3ccc(Cl)c(Cl)c3)CC2)cn1  -4.54%
7. Cc1ccc(C(=O)N2CCN(c3nnc4cccc(C)n34)CC2)cc1F  -3.81%
8. Cn1ccc2c(C(=O)N[C@H](c3cccs3)C3CC(O)C3)cccc21 (some centres undefined)  -3.78%
9. COCCN1CCCC2(CCN(C(=O)c3ccccc3)C2)C1 (centres undefined)  -3.5%
10. CN(C)c1ccc(-c2nnnn2[C@H]2CO[C@H]3[C@@H]2OC[C@@H]3NS(=O)(=O)c2ccc3ccccc3c2)cc1  -2.44%
11. O=C1CC(C(=O)O)C2(CCN(c3cc(C4CC4)ncn3)CC2)N1 (centres undefined)  -1.94%
12. N[C@@H](Cc1cnc[nH]1)C(=O)NCc1cccnc1Oc1ccc(F)cc1F  -1.51%
13. CCN1CCN(C2(C(=O)NCCc3ccccc3)Cc3ccccc3C2)CC1  -0.956%
14. C[C@@]1(O)CCN(c2ncccc2C(=O)c2nccs2)C[C@@H]1O  -0.625%
15. Cc1[nH]c2ccc(C(=O)N3CC[C@@](C)(O)[C@@H](O)C3)cc2c1C  -0.0594%
16. Cc1noc(C)c1S(=O)(=O)N1C[C@@H](C(N)=O)[C@H](C2CCN(C)CC2)C1  0.0336%
17. O=C1C(c2ccccc2)CC2(CCN(c3cnccn3)CC2)CN1C1CC1 (centres undefined)  0.213%
18. Cc1cnc(C(=O)N2CCC(N3C(=O)C4(CCCC4)C3c3ccccc3)CC2)cn1 (centres undefined)  0.565%
19. COc1nc(C)c(C(=O)N2CCC(c3[nH]ncc3-c3ccccc3)CC2)s1  0.575%
20. COCCCNC(=O)N1CC(c2nc(CCOCC3CCOCC3)no2)C1  1.08%
21. CC(=O)N1CCN(C(=O)C[C@@H]2c3nc(NC(=O)C4CCCCC4)sc3C[C@@H]3[C@](C)(CO)[C@H](O)CC[C@]32C)CC1  1.19%
22. CNC(=O)[C@H]1C[C@H](Oc2cccnc2)CN1S(=O)(=O)c1ccc(OC)cc1  1.27%
23. Cc1cccc(C)c1-c1nc(C(=O)NCCc2ccc(Cl)cc2)n2ccccc12  2.12%
24. O=C(Nc1cccc(C(F)(F)F)c1)N[C@H]1CO[C@H]2[C@@H]1OC[C@@H]2Nc1nccc(-c2ccc(-c3ccccc3)cc2)n1  3.13%
25. CN(Cc1cc(-c2cccs2)n[nH]1)C(=O)c1cn(CCN)nn1  3.42%
26. Cc1cccc(Cl)c1NC(=O)N1CCC2(CC1)C(C(=O)O)CC(=O)N2C (centres undefined)  6.76%
27. Nc1n[nH]c(CNc2cc(-c3ccc(F)cc3)nc3ccnn23)n1  8.01%
28. Cc1nc(C2CCCCN2C(=O)Cc2ccccc2)n[nH]1 (centres undefined)  8.61%
29. c1cncc(CNc2cc(-c3cnc4ccccc4n3)c3cc[nH]c3n2)c1  11.1%
30. COC(=O)c1ccccc1NC(=O)Cn1cccc1-c1nc(-c2ccccc2)no1  11.4%

In order of falling “activity, negative = inhibition” value:
1. O=C(Nc1ccc([C@H]2OCC(=O)N(C3CCOCC3)[C@@H]2CO)cc1)c1cnccn1  317% [at 57.5 µM]
2. O=C(Cc1c[nH]c2ncc(-c3cccc(Cl)c3)cc12)NCc1cccnc1  7.39% [at 57.5 µM]
3. COc1cccc(Nc2cc3c(cn2)CN(Cc2cccnc2)CCN3)c1  6.77% [at 57.5 µM]
4. Cc1noc2c(N3CCOCC3)cc(-c3cccnc3)nc12  5.33% [at 57.5 µM]
5. COCC(=O)N[C@H]1CO[C@H]2[C@@H]1OC[C@@H]2Nc1nccc(-c2cccc(C#N)c2)n1  4.59% [at 57.5 µM]
6. OC(c1cccc(C(F)(F)F)c1)c1nc(Nc2ccc(F)cc2)n[nH]1 (centres undefined)  3.6% [at 57.5 µM]
7. CCCNC(=O)NC[C@H]1O[C@@H]2C[C@@H](CC(=O)N3CCC(F)(F)C3)O[C@@H]2[C@@H]1O  3.53% [at 57.5 µM]
8. N#Cc1cccc(CN2CCOC[C@H]2c2ncc(-c3ccccc3)[nH]2)c1  1.13% [at 57.5 µM]
9. COC(=O)[C@@H](C)NC(=O)[C@H]1CN(C(=O)c2cccnc2)CCN1S(C)(=O)=O  0.882% [at 57.5 µM]
10. Cc1ccc2nc(C3CCCN(Cc4ccccc4)C3)[nH]c(=O)c2c1 (centres undefined)  0.6% [at 57.5 µM]
11. CCNC(=O)O[C@@H]1CO[C@H]2[C@@H]1OC[C@@H]2NC(=S)Nc1ccc(N(C)C)cc1  0.306% [at 57.5 µM]
12. Cc1noc2c(-c3cccnc3)cc(-c3cccs3)nc12  -1.29% [at 57.5 µM]
13. O=C(N[C@H]1[C@H](O)[C@H](O)C[C@@H]1c1cccnc1)c1ccccn1  -2.52% [at 57.5 µM]
14. O=C(c1ccccc1)N1CCN2C(=O)N(Cc3ccccc3)C(=O)[C@H]2C1  -2.63% [at 57.5 µM]
15. O=C(c1cccnc1)N1CC[C@H](c2nnc(Cc3ccccc3)o2)C1  -2.68% [at 57.5 µM]
16. COCCNC(=O)[C@@H]1CCC[C@@H](NC(=O)C2CC2)CN(C)C(=O)C1  -4.15% [at 57.5 µM]
17. CC(C)C[C@@H]1N[C@H](C(=O)NCc2cccs2)Cc2c[nH]c3cccc1c23  -5.41% [at 57.5 µM]
18. O=C(O)c1cccc(-c2n[nH]c3c2CC(=O)N(c2ccccc2)C3)c1  -14.2% [at 57.5 µM]
19. COc1cccc(NC(=O)N[C@H](C)c2onc(-c3ccc(F)cc3)c2C(=O)O)c1  -18.1% [at 57.5 µM]

With `CN1CC2(CCN(C(=O)c3ccccc3-c3nn[nH]n3)CC2)CC1C(=O)O` (centres undefined) the Potency was 6.69 µM (active).
For `Cc1ccc2nc(C)cc(C(=O)N3CCC(c4cc(CC(=O)O)[nH]n4)CC3)c2c1`, the Potency was 9.45 µM (active).
For `Cc1nc2c(C(=O)N3CCC(c4cc(CC(=O)O)[nH]n4)CC3)cccc2[nH]1`, the Potency was 8.42 µM (active).

In order of falling “activity, negative = inhibition” value:
1. CC(C)(C)c1nnc([C@H]2CCN(Cc3ccco3)C2)o1  2.73% [at 76.7 µM]
2. CC(=O)N1CC[C@H](c2nc3cc(C)ccc3o2)C1  -5.97% [at 76.7 µM]
